Rows were chosen to be rich in hits. Some 2.3% of all compounds tested hit in one or more screens of this group.
M1 ag = activates human CHRM1 receptor. P11229. CHO-K1 hM1, Fluo-8 calcium fluorescence, agonist mode; 0% DMSO, 100% acetylcholine EC100. activation, % at 3 µM. 360,000 tested, 0.33% active;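 active means activation above the run's mean compound activation plus 3 SD, cut at about 16% in these data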;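 further: peak over basal fluorescence ratio within a 140 s kinetic read after compound addition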
Target sequence (P11229 whole entry, looked up): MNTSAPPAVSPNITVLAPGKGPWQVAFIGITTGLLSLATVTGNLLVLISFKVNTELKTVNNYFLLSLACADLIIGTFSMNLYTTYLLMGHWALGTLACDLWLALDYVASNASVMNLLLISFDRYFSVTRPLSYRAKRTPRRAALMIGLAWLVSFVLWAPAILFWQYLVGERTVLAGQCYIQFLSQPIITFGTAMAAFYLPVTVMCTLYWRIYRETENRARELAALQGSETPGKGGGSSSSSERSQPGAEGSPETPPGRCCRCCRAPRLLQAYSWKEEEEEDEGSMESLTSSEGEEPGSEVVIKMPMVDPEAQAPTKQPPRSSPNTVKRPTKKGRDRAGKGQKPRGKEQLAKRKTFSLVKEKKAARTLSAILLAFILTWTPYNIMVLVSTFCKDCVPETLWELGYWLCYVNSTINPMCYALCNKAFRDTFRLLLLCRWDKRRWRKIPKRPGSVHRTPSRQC
CHO-K1 Ca antag = counter-screen for M1 antagonists: effect in parental CHO-K1 cells | 360,000 tested, 0.6% active | inhibition, % at 3 µM | ATP-induced calcium, Fluo-8 fluorescence;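 active means inhibition above a per-plate cutoff, the plate's mean sample inhibition plus 3 SD, cut at about 24% in these data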;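 further: 0% = DMSO plus EC80 ATP and 100% = DMSO alone without ATP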
M1 PAM parental = M1 PAM counterscreen hit in parental CHO-K1 cells; ATP EC20, Fluo-8 calcium fluorescence; 0% at ATP EC20, 100% at ATP max; activation, % at 3 µM; 360,000 tested, 0.02% active; AID 602247;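 active means activation above the run cutoff, the mean activation of all test compounds plus 3 SD, cut at about 40% in these data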;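 further: peak over basal fluorescence ratio in a 140 s read after ATP addition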
CHO-K1 Ca ag = nonselective activator or artifact in parental CHO-K1 cells; AID 602248; Fluo-8 calcium fluorescence; scaled to maximal ATP response, vehicle zero; 360,000 tested, 0.48% active; activation, % at 3 µM; in the data active means activation above about 15%;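 further: untransfected CHO-K1 host cells lacking M1 receptor as counterscreen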
M1 antag = antagonists of human M1 muscarinic receptor; P11229; CHO-K1 hM1, Fluo-8 calcium fluorescence, ACh EC80 antagonist; inhibition, % at 3 µM; 360,000 tested, 1.3% active; AID 588852;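 active means percent inhibition above its own plate's cutoff, namely the mean of that plate's compound wells plus 3 SD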;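 further: peak over basal fluorescence ratio during 140 s after agonist addition; 0% = ACh EC80 plus DMSO and 100% = DMSO alone without agonist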
M1 PAM = human CHRM1 positive allosteric modulation | P11229 | CHO-K1 hM1, Fluo-8 calcium fluorescence, ACh EC20; 0% = ACh EC20, 100% = maximal ACh | activation, % at 3 µM | 360,000 tested, 0.088% active; in the data active means activation above about 19%, passing the limit was not always enough
Starred values were filed as active, the others as inactive; . = no result shown.

SMILES	M1 ag	CHO-K1 Ca antag	M1 PAM parental	CHO-K1 Ca ag	M1 antag	M1 PAM
O=C(Nc1ccc(F)cc1)Nc1ccc2c(c1)OCO2	4.2	9.8	-11.4	20.7*	1.6	2.5
CC(C)Oc1ccccc1OCCN(C)C	-13.3	-8.7	23.9	-0.1	-3.7	10.7
O=C(NCc1ccco1)C(c1cccnc1)N(C(=O)Cn1nnc2ccccc21)c1ccc(F)cc1 (stereo unspecified)	-2.8	-4.1	9.7	0.1	-28.8	4.2
COc1ccc(C(=O)N2CCc3cc(OC)c(OC)cc3C2c2ccc(OC)c(OC)c2)cc1 (stereo unspecified)	0.6	24.4*	-8.2	-0.4	-6.1	13.8
CCOc1ccc(Cl)cc1CNCCCSc1ncccn1	-4.3	10.2	13.0	18.9*	-6.6	1.7
O=[N+]([O-])c1cc(S(=O)(=O)NCCCN2CCOCC2)ccc1Cl	-3.8	-4.2	18.6	0.1	-3.0	3.3
C=CCNC(=O)/C(=C/c1cccc([N+](=O)[O-])c1)NC(=O)c1ccco1	-3.6	0.0	18.8	15.4*	-11.8	11.7
CCN1C[C@@H]2[C@@H]3C(=O)N(C)C(=O)[C@@H]3[C@](CC)(C1=O)N2C(=O)c1ccccc1	-3.5	-10.6	-1.7	0.6	-9.4	7.8
COc1ccc(C(C(=O)NCC2CCCO2)N(C(=O)CNC(=O)c2cccs2)c2ccc(C)cc2)cc1OC (stereo unspecified)	-8.6	-0.9	23.0	3.4	-12.9	16.0
Cc1nc2nc(C)c(CCC(=O)O)c(C)n2n1	-3.3	-9.7	-0.9	3.9	-3.5	6.4
N#Cc1ccc(NC(=O)Nc2ccc(Oc3ccc(NC(=O)Nc4ccc(C#N)cc4)cc3)cc2)cc1	1.0	-2.9	-1.8	13.6	3.9	1.5
CC1CCN(C(=O)C2CCN(c3nnc(-n4cccc4)s3)CC2)CC1	-5.3	56.8*	6.2	0.7	9.3	-9.8
CCCCOc1ccc(C(=O)N2CCC(C)CC2)cc1	-4.0	-2.3	8.5	-0.1	0.4	7.3
O=C(NCc1ccc(F)cc1)c1cc(C2CCCCN2C(=O)CCCc2ccccc2)on1 (stereo unspecified)	-4.7	3.9	0.1	2.7	4.3	-9.4
COc1ccccc1NC(=O)N1c2ccc(F)cc2CCC1C (stereo unspecified)	-2.2	24.0*	-8.7	-0.1	16.7	-3.6
COC(=O)C1(CCSC)NC(c2ccc(O)c(OC)c2)C2C(=O)N(c3ccc(C)cc3)C(=O)C21 (stereo unspecified)	24.7*	-9.8	20.4	2.7	-4.6	4.2
Cn1ccc2c(-c3ccc(C(=O)O)cc3)cc3c(c21)C1CCC3C1 (stereo unspecified)	-11.8	-3.2	5.1	0.0	-7.5	2.9
CCc1cccc(OCC(=O)Nc2ccc(C)c(S(=O)(=O)N3CCCCCC3)c2)c1	-0.2	8.6	-12.0	2.1	45.8*	-11.1
CN(C)CCOC1c2ccccc2CCc2ccc3ccccc3c21 (stereo unspecified)	-5.3	-13.5	21.6	4.7	53.0*	-23.7
COc1ccc(C(=O)NCCc2nnc(SCC(=O)Nc3ccccc3)n2C)cc1	9.9	25.1*	-8.2	0.4	-30.9	8.2
CC1CCN(CCNC(=O)C2CCN(S(=O)(=O)c3cccc4nsnc34)CC2)CC1	-5.5	-7.0	8.7	0.2	26.3	-10.0
CN1C[C@@H]2C(c3ccc(Cl)nc3)C3(c4ccc(C#N)cc4)CC2(C3)[C@H]1c1ccccc1 (stereo partly specified)	-13.0	-6.7	6.4	1.0	55.0*	-38.3
COc1ccc(CCNc2ncnc3sc(C)cc23)cc1OC	3.1	32.1*	-12.5	14.1	41.0*	-15.4
NC(=O)Cc1ccc(C(=O)c2ccccc2F)s1	-2.5	25.3*	-9.2	0.1	3.0	-8.7
N#Cc1ccc(NC(=O)Nc2cccc(C#N)c2)cc1	7.1	31.1*	-21.2	17.8*	19.9	-8.0
SMILES	M1 ag	CHO-K1 Ca antag	M1 PAM parental	CHO-K1 Ca ag	M1 antag	M1 PAM
COc1ccccc1C1CCN(Cc2cccc(C(=O)N3CCC(O)CC3)c2)CC1	3.2	1.9	-4.5	0.4	25.3	-8.1
Cc1ccc(C(=O)Nn2c(N)c(S(=O)(=O)c3ccc(C)cc3)c3nc4ccccc4nc32)cc1	5.4	4.5	1.6	-0.4	20.4*	0.0
Cc1c(C(=O)NNC(=O)c2ccccc2O)oc2ccccc12	-1.0	26.4*	-14.4	-0.4	-1.7	-0.1
O=C(NCc1ccncc1)C(=O)NCc1ccncc1	0.6	-7.8	-9.4	0.1	-11.4	10.8
OC[C@@H]1CN(Cc2ccc(-c3ccccc3)cc2)C[C@H](n2cnc3c(NCc4ccco4)ncnc32)O1	5.8	24.8*	-12.8	7.6	18.8	1.0
Cc1nn(CC2CC2)c(=O)n1-c1ccccc1	-5.4	-4.4	1.4	0.2	-3.4	2.9
Cc1ccc(C)c(SCC(=O)N(C)C2CCS(=O)(=O)C2)c1 (stereo unspecified)	-3.7	-9.2	14.8	0.4	-8.7	8.3
CCOC(=O)N1CCC(NC(=O)c2cccs2)CC1	-2.7	-10.6	18.1	1.0	-13.7	1.1
O=C1N[C@@H](c2ccccc2)COC(=O)[C@H](Cc2ccc(F)cc2)C/C=C\C[C@H]1CC(=O)N(CCO)Cc1ccccc1	-1.2	-9.5	12.3	0.4	-0.3	2.9
CCCN1CCN(C(=O)C2CCN(S(=O)(=O)c3c(C)noc3/C=C/c3ccc(C)cc3)CC2)CC1	-4.8	-9.1	11.1	1.6	33.9*	-22.0
O=C(Nc1ccc(OC(F)F)c(Cl)c1)Nc1ccc2c(c1)OCO2	1.0	27.1*	3.8	8.1	17.2	-6.2
CCOC(=O)N1CCC(NC(=O)c2ccc3c(c2)N(C)C(=O)/C(=C/c2cccc(OC)c2)S3)CC1	-2.4	-0.8	5.2	4.2	1.3	-2.1
Nc1nc2ccccc2n1S(=O)(=O)c1ccc(Cl)cc1	-11.4	3.0	-4.1	0.1	78.7*	-33.7
OC1(c2cccc(C(F)(F)F)c2)CCN(c2ncnc3c2[nH]c2ccccc23)CC1	-0.6	25.4*	-2.0	-0.2	14.9	-1.0
O=C(C(Cc1ccccc1)n1cccc1)N1CCCCC1 (stereo unspecified)	-5.2	-2.1	14.2	0.4	-8.6	7.8
C(=C\c1ccccc1)/CN1CCN(C(c2ccnc3ccccc23)c2nnnn2C2CCCC2)CC1 (stereo unspecified)	-5.7	-2.9	-4.5	-0.4	69.8*	-25.8
COc1ccc(Nc2nc(Nc3ccc(OC)cc3)nc(-n3[nH]c(=O)c(C)c3C)n2)cc1	-2.9	11.7	7.5	2.6	33.0*	-6.9
CCOC(=S)SCC(=O)Nc1nc(-c2ccccc2)cs1	-6.2	-8.4	18.5	4.5	-7.7	5.6
Brc1ccc(CNc2ccc3ncccc3c2)cc1	-1.5	18.8	-7.8	9.0	35.9*	-15.9
O=C(CCc1nnc(Cc2c[nH]c3ccccc23)o1)NCCC1CCCCO1 (stereo unspecified)	0.4	-6.4	-10.0	0.0	-20.8	13.5
CC(C)C[C@H]1CN(CCCC[C@H]2CNC(=O)C(=O)N2CCC2CCCCC2)C(=O)C(=O)N1CC1CCCCC1	.	-3.7	4.6	0.6	.	.
O=C(c1cccc(N2C(=O)C3C4C=CC(C4)C3C2=O)c1)N1CCN(c2ccccc2Cl)CC1 (stereo unspecified)	0.4	-9.4	-3.9	6.7	0.5	0.7
